Inhibition data for seven molecules are collected here from ChEMBL document CHEMBL1961873, “Compounds: GSK PKIS; Assays: Nanosyn kinase panel” (2012).

Structures are written as SMILES.

Experiment [1] concerns the target Tyrosine-protein kinase Fyn (Homo sapiens) (UniProt P06241). The conditions noted are these: at 1 µM.
The target in experiment [2] is Tyrosine-protein kinase HCK (Homo sapiens) (UniProt P08631). As to conditions: at 0.1 µM.
Experiment [3] shares this target. As to conditions: at 1 µM.
The target of experiment [4] is Insulin-like growth factor 1 receptor (Homo sapiens) (UniProt P08069). As to conditions: at 0.1 µM.
For experiment [5] the target is unchanged. As to conditions: at 1 µM.
Experiment [6] deals with Insulin receptor (Homo sapiens) (UniProt P06213). As to conditions: at 0.1 µM.
For experiment [7] the target is unchanged. As to conditions: at 1 µM.
Experiment [8] deals with Insulin receptor-related protein (Homo sapiens) (UniProt P14616). As to conditions: at 0.1 µM.
Experiment [9] shares this target. As to conditions: at 1 µM.
Experiment [10] addresses T1, Tyrosine-protein kinase ITK/TSK (Homo sapiens) (UniProt Q08881).
T1 sequence (whole entry): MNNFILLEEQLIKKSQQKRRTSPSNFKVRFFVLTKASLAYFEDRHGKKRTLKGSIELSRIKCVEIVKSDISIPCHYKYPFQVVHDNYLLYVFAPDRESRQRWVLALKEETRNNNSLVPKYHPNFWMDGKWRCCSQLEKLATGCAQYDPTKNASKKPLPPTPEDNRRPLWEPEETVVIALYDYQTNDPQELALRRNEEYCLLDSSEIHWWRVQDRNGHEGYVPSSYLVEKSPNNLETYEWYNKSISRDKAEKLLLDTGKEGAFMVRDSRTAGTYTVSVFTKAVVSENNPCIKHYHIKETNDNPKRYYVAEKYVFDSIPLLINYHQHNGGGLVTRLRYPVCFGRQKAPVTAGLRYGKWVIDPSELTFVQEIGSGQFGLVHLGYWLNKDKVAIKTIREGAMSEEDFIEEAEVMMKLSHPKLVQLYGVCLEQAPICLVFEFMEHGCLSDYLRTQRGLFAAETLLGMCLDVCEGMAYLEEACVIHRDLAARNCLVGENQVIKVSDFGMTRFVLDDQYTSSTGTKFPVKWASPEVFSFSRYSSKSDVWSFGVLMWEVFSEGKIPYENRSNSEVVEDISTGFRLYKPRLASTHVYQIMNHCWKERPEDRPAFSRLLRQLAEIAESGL
The conditions noted are these: at 0.1 µM.

Experiment [11] concerns the target T1, Tyrosine-protein kinase ITK/TSK (Homo sapiens). The conditions noted are these: at 1 µM.
In experiment [12] the target is Tyrosine-protein kinase JAK1 (Homo sapiens) (UniProt P23458). As to conditions: at 0.1 µM.
Experiment [13] has the same target. The conditions noted are these: at 1 µM.
In experiment [14] the target is Tyrosine-protein kinase JAK2 (Homo sapiens) (UniProt O60674). The conditions noted are these: at 0.1 µM.
The target is the same in experiment [15]. As to conditions: at 1 µM.
In experiment [16] the target is T2, Tyrosine-protein kinase JAK3 (Homo sapiens) (UniProt P52333).
T2 sequence (whole entry): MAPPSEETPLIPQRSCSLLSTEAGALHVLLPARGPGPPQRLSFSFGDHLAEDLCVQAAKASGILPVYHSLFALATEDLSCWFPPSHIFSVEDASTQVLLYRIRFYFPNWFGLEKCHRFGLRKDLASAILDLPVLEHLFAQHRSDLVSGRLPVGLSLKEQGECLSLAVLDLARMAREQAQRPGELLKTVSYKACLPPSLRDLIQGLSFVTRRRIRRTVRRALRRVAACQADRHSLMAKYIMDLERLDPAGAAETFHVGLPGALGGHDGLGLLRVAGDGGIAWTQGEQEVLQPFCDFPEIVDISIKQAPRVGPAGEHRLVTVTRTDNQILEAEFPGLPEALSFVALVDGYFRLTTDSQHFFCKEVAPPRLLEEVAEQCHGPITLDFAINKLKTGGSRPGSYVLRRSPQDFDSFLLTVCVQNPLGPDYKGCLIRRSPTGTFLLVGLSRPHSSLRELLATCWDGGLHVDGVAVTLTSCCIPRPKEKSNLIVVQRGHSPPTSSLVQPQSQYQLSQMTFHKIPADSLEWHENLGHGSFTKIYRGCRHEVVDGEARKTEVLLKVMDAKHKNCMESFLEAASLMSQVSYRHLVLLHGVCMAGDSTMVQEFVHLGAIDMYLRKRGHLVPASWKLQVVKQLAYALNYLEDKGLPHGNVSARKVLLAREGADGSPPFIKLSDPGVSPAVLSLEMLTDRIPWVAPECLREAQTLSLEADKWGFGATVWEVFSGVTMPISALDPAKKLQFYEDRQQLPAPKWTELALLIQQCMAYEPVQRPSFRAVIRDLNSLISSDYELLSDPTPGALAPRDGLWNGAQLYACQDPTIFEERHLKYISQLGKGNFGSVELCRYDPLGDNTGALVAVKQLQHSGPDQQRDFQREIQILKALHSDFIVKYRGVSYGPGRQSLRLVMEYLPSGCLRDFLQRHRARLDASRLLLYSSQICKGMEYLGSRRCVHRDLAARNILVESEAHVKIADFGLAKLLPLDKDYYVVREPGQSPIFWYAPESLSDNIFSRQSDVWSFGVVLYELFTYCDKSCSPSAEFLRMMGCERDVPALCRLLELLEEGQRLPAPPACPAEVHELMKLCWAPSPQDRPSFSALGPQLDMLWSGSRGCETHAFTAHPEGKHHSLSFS
The conditions noted are these: at 0.1 µM.

In experiment [17] the target is T2, Tyrosine-protein kinase JAK3 (Homo sapiens). As to conditions: at 1 µM.
The target in experiment [18] is Vascular endothelial growth factor receptor 2 (Homo sapiens) (UniProt P35968). The conditions noted are these: at 0.1 µM.
Experiment [19] shares this target. The conditions noted are these: at 1 µM.
In experiment [20] the target is Mast/stem cell growth factor receptor Kit (Homo sapiens) (UniProt P10721). The conditions noted are these: at 0.1 µM.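 Further: values are mean inhibition of KIT, from the GSK PKIS dataset.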
Mast/stem cell growth factor receptor Kit (Homo sapiens), sequence (P10721 whole entry): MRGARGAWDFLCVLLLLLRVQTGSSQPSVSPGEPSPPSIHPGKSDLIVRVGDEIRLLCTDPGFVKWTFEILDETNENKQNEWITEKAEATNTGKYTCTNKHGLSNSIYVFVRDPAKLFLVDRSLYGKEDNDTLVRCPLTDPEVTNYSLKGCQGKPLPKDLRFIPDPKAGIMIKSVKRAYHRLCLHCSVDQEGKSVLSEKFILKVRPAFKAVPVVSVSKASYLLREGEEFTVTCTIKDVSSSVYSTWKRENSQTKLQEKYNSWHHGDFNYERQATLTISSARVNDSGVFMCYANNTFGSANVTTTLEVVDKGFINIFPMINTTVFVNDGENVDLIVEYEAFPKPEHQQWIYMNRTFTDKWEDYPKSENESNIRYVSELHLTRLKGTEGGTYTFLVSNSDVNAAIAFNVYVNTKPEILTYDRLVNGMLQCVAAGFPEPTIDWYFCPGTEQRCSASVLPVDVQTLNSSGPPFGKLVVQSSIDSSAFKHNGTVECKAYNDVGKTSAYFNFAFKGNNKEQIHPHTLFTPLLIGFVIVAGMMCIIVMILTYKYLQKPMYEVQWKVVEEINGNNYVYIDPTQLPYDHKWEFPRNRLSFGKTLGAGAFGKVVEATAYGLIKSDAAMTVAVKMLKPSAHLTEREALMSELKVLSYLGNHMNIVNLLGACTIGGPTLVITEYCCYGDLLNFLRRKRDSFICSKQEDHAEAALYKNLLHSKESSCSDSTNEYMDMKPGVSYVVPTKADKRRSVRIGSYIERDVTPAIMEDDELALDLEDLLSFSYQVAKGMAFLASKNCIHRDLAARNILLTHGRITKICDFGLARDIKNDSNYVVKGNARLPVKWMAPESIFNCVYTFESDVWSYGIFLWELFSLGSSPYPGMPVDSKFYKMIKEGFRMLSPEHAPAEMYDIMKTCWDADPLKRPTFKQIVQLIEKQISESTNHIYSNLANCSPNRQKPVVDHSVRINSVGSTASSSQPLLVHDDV

Insulin-like growth factor 1 receptor (Homo sapiens), sequence (P08069 31-736 limits assumed): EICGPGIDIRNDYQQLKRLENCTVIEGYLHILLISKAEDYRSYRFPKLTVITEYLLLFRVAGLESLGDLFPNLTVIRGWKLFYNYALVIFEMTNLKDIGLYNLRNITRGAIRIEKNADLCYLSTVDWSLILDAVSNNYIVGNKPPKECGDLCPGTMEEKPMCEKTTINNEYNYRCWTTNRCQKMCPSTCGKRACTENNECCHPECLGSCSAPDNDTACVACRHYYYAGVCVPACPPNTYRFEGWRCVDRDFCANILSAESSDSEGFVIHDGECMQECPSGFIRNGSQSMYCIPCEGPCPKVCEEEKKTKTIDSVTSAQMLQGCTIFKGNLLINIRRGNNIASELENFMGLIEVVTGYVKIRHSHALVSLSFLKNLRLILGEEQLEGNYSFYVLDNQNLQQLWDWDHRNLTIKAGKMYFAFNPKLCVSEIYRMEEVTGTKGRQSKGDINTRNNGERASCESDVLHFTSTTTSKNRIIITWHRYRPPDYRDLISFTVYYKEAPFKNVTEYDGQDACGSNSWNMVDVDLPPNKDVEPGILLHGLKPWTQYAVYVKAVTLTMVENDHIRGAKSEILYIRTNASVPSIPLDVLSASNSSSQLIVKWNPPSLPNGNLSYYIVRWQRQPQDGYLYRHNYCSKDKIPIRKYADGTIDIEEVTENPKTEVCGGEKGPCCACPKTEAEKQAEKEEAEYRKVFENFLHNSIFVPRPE
Insulin-like growth factor 1 receptor (Homo sapiens), sequence (P08069 741-1367 limits assumed): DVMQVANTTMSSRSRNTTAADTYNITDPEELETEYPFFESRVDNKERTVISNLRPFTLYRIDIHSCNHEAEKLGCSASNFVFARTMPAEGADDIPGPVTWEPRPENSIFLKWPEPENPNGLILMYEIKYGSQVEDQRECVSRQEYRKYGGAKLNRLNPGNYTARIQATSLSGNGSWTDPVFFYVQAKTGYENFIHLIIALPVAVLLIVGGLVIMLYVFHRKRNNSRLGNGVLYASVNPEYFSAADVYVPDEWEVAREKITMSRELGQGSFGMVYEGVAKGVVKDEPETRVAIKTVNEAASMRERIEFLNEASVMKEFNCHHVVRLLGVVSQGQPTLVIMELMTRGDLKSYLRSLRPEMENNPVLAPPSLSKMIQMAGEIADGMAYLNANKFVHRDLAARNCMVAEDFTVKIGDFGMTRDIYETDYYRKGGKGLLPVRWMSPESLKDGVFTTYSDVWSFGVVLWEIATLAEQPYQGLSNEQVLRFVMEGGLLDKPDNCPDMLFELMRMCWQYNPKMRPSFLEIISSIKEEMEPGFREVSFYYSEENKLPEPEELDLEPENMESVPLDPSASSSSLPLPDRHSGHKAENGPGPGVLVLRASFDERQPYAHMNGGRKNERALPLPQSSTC
Insulin receptor (Homo sapiens), sequence (P06213 28-758 limits assumed): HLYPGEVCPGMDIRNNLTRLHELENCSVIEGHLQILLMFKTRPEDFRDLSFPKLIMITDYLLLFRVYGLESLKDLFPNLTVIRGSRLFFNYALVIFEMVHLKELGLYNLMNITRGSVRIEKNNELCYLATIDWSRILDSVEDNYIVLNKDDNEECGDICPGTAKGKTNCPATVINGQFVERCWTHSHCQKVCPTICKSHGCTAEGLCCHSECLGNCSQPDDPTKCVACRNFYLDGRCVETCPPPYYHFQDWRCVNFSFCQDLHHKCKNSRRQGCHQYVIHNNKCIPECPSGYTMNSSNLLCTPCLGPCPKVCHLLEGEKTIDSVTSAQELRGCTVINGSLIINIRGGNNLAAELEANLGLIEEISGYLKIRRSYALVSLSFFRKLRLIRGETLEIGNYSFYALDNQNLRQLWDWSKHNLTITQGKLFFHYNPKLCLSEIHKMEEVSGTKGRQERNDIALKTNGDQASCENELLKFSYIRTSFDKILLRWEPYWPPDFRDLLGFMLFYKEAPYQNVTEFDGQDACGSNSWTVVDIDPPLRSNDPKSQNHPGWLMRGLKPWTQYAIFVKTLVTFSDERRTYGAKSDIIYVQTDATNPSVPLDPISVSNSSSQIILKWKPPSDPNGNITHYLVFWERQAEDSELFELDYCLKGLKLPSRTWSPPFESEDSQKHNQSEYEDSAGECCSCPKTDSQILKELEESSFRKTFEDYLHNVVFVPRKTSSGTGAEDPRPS
Insulin receptor (Homo sapiens), sequence (P06213 763-1382 limits assumed): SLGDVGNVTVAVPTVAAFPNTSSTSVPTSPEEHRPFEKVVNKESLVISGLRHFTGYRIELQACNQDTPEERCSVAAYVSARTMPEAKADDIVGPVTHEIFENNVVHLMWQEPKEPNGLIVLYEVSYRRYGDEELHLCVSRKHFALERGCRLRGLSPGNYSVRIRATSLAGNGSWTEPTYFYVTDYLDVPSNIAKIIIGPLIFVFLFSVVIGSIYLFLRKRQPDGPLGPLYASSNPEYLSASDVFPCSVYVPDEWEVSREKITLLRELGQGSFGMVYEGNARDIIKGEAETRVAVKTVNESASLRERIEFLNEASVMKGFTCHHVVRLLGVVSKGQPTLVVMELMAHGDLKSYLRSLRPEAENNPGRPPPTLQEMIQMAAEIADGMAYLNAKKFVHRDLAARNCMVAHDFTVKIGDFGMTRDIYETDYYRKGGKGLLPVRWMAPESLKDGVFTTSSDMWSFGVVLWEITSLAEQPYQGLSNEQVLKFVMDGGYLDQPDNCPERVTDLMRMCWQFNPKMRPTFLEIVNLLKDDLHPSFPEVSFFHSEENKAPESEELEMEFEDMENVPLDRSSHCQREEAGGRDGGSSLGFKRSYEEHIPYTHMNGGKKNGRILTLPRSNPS
Tyrosine-protein kinase HCK (Homo sapiens), sequence (P08631 2-526 limits assumed): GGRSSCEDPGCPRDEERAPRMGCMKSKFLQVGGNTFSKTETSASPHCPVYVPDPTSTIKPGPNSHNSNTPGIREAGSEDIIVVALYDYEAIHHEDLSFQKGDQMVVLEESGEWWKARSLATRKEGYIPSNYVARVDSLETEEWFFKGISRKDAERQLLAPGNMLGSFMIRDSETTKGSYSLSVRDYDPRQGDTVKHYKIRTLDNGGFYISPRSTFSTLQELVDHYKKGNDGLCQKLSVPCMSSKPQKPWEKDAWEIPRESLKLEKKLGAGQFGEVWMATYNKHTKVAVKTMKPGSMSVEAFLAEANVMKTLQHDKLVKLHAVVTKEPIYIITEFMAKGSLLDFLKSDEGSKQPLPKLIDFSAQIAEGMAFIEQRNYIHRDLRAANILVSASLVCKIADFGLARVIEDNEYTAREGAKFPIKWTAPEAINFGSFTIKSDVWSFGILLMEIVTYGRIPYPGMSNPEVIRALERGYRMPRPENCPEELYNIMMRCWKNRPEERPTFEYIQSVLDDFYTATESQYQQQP
Tyrosine-protein kinase Fyn (Homo sapiens), sequence (P06241 2-537 limits assumed): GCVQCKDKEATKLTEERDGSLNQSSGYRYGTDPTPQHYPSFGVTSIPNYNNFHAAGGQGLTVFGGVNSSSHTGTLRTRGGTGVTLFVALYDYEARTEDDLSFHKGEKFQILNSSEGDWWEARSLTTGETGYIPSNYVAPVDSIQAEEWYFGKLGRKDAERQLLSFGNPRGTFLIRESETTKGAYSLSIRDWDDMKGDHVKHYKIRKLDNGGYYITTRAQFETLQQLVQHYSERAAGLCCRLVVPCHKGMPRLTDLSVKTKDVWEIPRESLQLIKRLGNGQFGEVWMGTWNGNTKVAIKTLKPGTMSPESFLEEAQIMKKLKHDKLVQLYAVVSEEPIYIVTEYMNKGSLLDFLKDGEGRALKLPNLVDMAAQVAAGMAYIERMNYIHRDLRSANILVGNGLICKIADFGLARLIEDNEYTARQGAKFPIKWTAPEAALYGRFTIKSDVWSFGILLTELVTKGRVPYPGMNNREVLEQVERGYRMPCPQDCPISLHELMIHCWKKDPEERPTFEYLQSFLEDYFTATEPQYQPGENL

What is called inhibition is the change of the read-out against control, counted positive when it falls. In the case of `Nc1ncc(-c2cccc(S(N)(=O)=O)c2)c2scc(-c3ccc(F)c(Cl)c3)c12`, the inhibition in [1] is 32.6%; in experiment [2] it was 28.2%; in experiment [3], 76.1%; in [4] it was 0.87%; in [5] it was 1.23%; in experiment [6], -0.93%. Further, the inhibition in experiment [7] is 1.76%; in [8], 2.94%; in [9], 4.45%; in [10], 0.53%; in [11] it was 3.69%; in [12] it was 2.73%. Besides, the inhibition is 6.91% in experiment [13]; 0.29% in experiment [14]; 1.31% in experiment [15]; -2.63% in [16]; -0.64% in experiment [17]; 6.89% in [18]. For the same molecule, the inhibition in experiment [19] was 34.2%; in experiment [20] it was 38%.
On to `COc1cc(Nc2nccc(Nc3ccc4c(C)n[nH]c4c3)n2)cc(OC)c1OC`, for which the inhibition is 85.4% in experiment [1]; 31.2% in [2]; 67.7% in experiment [3]; 28% in [4]; 76.8% in [5]; 13.1% in experiment [6]. In addition, the inhibition in experiment [7] was 64.7%; in [8], 1.88%; in [9] it was 3.74%; in experiment [10], 2.37%; in experiment [11], 7.07%; in [12], 17.8%. The inhibition in experiment [13] came out at 66.5%; in experiment [14], 35.6%; in experiment [15] it was 72.5%; in experiment [16], 1.48%; in [17] it was 27.8%; in experiment [18] it was 74.9%. Besides, the values for the inhibition in experiment [19] and in [20] were 72.5% and 77.3%, respectively.
Consider `O=C(Nc1n[nH]c2cc(-c3ccc(F)cc3)ccc12)C1CC1`, for which the inhibition in experiment [1] worked out at 3.69%; in experiment [2], 5.36%; in experiment [3], 8.36%; in experiment [4], 4.19%; in experiment [5], 0.88%; in [6], 3.21%. Besides, the inhibition came to 5.18% in [7]; 1.75% in experiment [8]; 1.45% in [9]; 1.07% in experiment [10]; 2.49% in experiment [11]; 1.55% in experiment [12]. The inhibition in experiment [13] is 4.17%; in [14], 1.12%; in experiment [15], 1.73%; in experiment [16] it was -0.91%; in experiment [17] it was -0.96%; in experiment [18], 6.51%. In addition, the inhibition in [19] was 19.5%; in [20] it was 3.1%.
Turning to `Clc1ccc(-c2nn3ncccc3c2-c2ccnc(Nc3ccccc3)n2)cc1`, the inhibition is 43.5% in experiment [1]; 7.64% in experiment [2]; 34.1% in [3]; 3.71% in [4]; 5.4% in [5]; 2.64% in experiment [6]. The inhibition in experiment [7] was 4.44%; in experiment [8], 0.65%; in experiment [9], 0.7%; in experiment [10], 1.38%; in [11], 2.29%; in [12], -4.43%. Moreover, the inhibition in experiment [13] is -2.06%; in experiment [14], 1.44%; in experiment [15] it was 0.88%; in experiment [16] it was 0.42%; in experiment [17], 2.99%; in experiment [18], 11.2%. Besides, the values for the inhibition in experiment [19] and in [20] were 42.1% and 11.7%, respectively.
Regarding `Fc1ccc(-c2nn3ccccc3c2-c2ccncc2)cc1`, the inhibition in experiment [1] is 1.04%; in experiment [2], 1.96%; in [3], 5.95%; in [4], 0.6%; in experiment [5] it was 0.31%; in experiment [6], 1.92%. Besides, the inhibition in experiment [7] was 4.03%; in [8] it was -0.72%; in experiment [9], 0.71%; in [10], 1.1%; in experiment [11], 1.56%; in experiment [12] it was 0.87%. For the same molecule, the inhibition is -0.62% in experiment [13]; 0.36% in [14]; 1.23% in experiment [15]; -0.48% in experiment [16]; 0.18% in experiment [17]; 3.84% in [18]. Further, the results for the inhibition in experiment [19] and in [20] were 9.61% and 1.23%, respectively.
Turning to `CNC(=O)c1cc(-c2ccc(F)cc2)cc(-c2ccc(S(=O)(=O)N3CCCC3)cc2)c1N`, the inhibition was determined as 5.48% in experiment [1]; 2.71% in experiment [2]; 3.16% in [3]; 0.57% in [4]; 1.32% in experiment [5]; 4.78% in experiment [6]. Besides, the inhibition is 5.39% in experiment [7]; -0.17% in experiment [8]; 1.33% in [9]; 1.41% in experiment [10]; 0.87% in experiment [11]; 0.17% in experiment [12]. In addition, the inhibition in experiment [13] was 1.74%; in [14] it was 1.75%; in experiment [15], 3.18%; in experiment [16], -1.74%; in [17], -0.38%; in experiment [18], 1.67%. The inhibition is 6.2% in experiment [19] and 3.86% in experiment [20].
In the case of `CCn1cc(-c2ccnc3[nH]ccc23)c(-c2cccc(NC(=O)Nc3ccc(OCc4ccccc4)cc3)c2)n1`, the inhibition was 1.64% in experiment [1]; 0.36% in experiment [2]; 2.34% in experiment [3]; -3.42% in [4]; 0.41% in [5]; 2.08% in experiment [6]. In addition, the inhibition in [7] is 3.81%; in [8], -1.45%; in experiment [9], -1.26%; in experiment [10] it was -0.92%; in experiment [11], -0.24%; in experiment [12], 1.9%. The inhibition in experiment [13] is 1.7%; in experiment [14], -0.01%; in experiment [15], -1.69%; in [16], -1.38%; in experiment [17], -0.25%; in [18] it was 0.29%. Also, the inhibition in experiment [19] is 7.33%; in [20], -2.3%.
